Paper PMC7862700, “An all-to-all approach to the identification of sequence-specific readers for epigenetic DNA modifications on cytosine”

Key:
Assay in all cases: DAPPL (digital affinity profiling via proximity ligation, sequencing); 10 mM Tris-HCl pH 7.5, 50 mM NaCl, 1 mM DTT, 4% glycerol, room temperature, 30 min; GST-TFs on glutathione beads, 16-mer random dsDNA library, 0.1% formaldehyde crosslink after washing; high values mean tight binding
HSF1 = HSF1 (Homo sapiens, UniProt Q00613 1-529); conditions: protein: recombinant; tags: N-terminal GST; chain copies: 3; dsDNA, one strand shown
Sequence of HSF1 (Q00613 whole entry, the tested form may be a part): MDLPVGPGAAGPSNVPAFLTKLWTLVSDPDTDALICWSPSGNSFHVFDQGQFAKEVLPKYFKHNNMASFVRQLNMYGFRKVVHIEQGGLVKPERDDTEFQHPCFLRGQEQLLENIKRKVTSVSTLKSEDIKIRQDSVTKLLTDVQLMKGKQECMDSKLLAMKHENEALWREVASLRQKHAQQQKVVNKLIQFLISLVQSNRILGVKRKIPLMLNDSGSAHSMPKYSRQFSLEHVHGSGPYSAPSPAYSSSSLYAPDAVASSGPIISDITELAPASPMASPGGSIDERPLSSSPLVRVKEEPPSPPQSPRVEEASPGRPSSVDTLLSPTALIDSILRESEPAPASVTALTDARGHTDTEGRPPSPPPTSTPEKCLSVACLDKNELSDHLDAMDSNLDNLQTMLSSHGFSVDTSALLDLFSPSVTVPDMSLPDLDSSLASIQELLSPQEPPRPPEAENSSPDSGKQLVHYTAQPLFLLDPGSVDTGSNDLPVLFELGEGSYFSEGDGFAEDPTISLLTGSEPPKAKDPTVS
Procedure, shortened: (§1)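 Pools were built from human transcription factors expressed in yeast as GST fusions, captured on glutathione beads and DNA-barcoded, along with a tag-only sample. Incubation with 200 nmole of a 16-mer random double-stranded DNA library lasted 30 min at room temperature in Tris/NaCl/DTT/glycerol buffer, and was followed by washing, 0.1% formaldehyde crosslinking, proximity ligation, PCR amplification and Illumina NextSeq500 sequencing. Binding signal is the quotient of each hexamer's read frequency for a factor and its frequency for the tag-only sample.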

ELK4 = target: T1, ELK4 (Homo sapiens, UniProt P28324-2 1-405); conditions: protein: recombinant; tags: N-terminal GST; dsDNA, one strand shown
T1 sequence: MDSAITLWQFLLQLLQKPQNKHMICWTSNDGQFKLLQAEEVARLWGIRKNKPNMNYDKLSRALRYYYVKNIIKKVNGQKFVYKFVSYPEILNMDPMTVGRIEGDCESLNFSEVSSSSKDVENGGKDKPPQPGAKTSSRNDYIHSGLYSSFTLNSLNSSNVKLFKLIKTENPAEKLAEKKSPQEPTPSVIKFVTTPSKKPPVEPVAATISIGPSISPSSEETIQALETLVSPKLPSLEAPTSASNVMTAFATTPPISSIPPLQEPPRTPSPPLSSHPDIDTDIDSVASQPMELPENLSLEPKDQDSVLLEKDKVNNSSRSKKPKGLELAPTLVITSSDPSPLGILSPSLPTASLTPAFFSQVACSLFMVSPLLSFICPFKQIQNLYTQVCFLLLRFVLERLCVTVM
Procedure, shortened: as §1

ETV2 = target: T2, ETV2 (Homo sapiens, UniProt O00321 1-342); conditions: protein: recombinant; tags: N-terminal GST; dsDNA, one strand shown
T2 sequence: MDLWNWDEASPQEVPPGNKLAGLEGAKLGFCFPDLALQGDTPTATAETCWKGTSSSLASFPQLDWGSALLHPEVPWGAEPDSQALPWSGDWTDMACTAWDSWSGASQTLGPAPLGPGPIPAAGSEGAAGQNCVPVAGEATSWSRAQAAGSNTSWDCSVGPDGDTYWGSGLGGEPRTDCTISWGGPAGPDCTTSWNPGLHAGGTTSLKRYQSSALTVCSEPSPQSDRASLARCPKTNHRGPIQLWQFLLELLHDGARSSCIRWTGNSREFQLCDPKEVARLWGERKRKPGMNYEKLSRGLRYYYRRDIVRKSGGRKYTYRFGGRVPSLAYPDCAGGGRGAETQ
Procedure, shortened: as §1

ETV7 = target: T3, ETV7 (Homo sapiens, UniProt Q9Y603 1-341); conditions: protein: recombinant; tags: N-terminal GST; dsDNA, one strand shown
T3 sequence: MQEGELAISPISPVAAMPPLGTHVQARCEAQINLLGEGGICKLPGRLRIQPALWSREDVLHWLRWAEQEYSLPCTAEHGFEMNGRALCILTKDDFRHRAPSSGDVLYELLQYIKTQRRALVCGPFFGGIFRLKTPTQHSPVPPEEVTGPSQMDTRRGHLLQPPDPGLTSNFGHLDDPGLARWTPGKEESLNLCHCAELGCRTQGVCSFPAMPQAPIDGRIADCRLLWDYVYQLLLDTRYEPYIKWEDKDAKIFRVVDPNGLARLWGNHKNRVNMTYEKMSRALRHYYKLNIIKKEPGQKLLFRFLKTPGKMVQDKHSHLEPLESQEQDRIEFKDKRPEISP
Procedure, shortened: as §1

ELK3 = target: T4, ELK3 (Homo sapiens, UniProt P41970 1-407); conditions: protein: recombinant; tags: N-terminal GST; dsDNA, one strand shown
T4 sequence: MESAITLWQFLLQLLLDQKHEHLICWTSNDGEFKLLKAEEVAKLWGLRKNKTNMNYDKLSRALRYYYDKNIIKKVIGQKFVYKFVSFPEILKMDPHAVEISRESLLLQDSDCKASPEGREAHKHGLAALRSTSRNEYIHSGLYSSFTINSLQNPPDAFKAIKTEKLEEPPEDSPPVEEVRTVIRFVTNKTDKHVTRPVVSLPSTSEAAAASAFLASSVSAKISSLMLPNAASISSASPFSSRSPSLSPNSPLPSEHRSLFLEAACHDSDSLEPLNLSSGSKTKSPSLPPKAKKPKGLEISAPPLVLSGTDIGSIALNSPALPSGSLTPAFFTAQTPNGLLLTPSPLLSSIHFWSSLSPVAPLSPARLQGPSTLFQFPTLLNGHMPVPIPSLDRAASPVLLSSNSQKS
Procedure, shortened: as §1

ELF4 = ELF4 (Homo sapiens, UniProt Q99607 1-663); conditions: protein: recombinant; tags: N-terminal GST; dsDNA, one strand shown
Sequence of ELF4 (Q99607 whole entry): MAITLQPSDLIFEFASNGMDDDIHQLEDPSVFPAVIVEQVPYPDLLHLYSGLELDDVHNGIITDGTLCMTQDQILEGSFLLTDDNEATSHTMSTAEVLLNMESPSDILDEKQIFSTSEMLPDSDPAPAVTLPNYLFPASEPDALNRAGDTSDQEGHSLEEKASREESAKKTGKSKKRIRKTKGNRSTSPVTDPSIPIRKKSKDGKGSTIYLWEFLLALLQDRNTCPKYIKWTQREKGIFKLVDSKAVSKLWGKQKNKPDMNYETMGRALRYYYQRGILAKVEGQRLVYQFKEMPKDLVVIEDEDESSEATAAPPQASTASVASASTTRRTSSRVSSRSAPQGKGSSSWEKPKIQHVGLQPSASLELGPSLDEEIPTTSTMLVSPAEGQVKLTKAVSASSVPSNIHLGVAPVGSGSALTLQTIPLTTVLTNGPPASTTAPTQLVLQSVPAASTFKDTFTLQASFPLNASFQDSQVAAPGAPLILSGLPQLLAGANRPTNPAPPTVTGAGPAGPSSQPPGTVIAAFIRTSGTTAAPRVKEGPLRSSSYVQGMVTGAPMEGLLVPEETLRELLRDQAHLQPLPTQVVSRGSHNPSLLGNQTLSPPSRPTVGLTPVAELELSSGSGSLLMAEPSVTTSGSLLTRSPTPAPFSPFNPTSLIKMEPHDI
Procedure, shortened: as §1

ELF3 = target: T5, ELF3 (Homo sapiens, UniProt P78545 1-371); conditions: protein: recombinant; tags: N-terminal GST; dsDNA, one strand shown
T5 sequence: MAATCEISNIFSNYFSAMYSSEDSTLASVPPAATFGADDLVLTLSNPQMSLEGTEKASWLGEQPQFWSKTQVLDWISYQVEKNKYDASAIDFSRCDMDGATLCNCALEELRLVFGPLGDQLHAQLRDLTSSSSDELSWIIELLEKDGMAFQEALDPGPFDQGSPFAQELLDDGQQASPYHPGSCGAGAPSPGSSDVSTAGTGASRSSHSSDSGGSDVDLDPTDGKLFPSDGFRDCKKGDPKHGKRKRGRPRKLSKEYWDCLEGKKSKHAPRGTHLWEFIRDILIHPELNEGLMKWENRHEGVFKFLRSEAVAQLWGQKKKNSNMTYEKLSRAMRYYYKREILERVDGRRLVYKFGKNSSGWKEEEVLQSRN
Procedure, shortened: as §1

CRX = CRX (Homo sapiens, UniProt O43186 1-299); conditions: protein: recombinant; tags: N-terminal GST; dsDNA, one strand shown
Sequence of CRX (O43186 whole entry): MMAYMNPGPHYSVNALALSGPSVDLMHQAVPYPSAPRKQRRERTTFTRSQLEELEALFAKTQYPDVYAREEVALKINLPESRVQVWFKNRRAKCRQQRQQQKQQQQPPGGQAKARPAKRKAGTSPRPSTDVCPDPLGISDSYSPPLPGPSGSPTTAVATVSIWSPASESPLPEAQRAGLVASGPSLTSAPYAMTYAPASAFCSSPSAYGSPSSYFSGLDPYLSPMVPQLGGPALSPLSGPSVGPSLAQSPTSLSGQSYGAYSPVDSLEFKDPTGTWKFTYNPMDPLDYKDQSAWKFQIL
Procedure, shortened: as §1

EHF = target: T6, EHF (Homo sapiens, UniProt Q9NZC4 1-300); conditions: protein: recombinant; tags: N-terminal GST; dsDNA, one strand shown
T6 sequence: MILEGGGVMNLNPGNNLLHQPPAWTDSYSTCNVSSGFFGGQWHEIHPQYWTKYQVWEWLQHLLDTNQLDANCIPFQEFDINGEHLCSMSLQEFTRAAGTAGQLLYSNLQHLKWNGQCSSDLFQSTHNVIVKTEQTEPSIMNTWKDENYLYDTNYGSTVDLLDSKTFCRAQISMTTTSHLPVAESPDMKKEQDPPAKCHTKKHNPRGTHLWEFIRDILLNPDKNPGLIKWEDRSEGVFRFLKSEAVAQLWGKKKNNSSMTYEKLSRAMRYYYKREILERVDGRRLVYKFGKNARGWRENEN
Procedure, shortened: as §1

SPIC = target: T7, SPIC (Homo sapiens, UniProt Q8N5J4 1-248); conditions: protein: recombinant; tags: N-terminal GST; dsDNA, one strand shown
T7 sequence: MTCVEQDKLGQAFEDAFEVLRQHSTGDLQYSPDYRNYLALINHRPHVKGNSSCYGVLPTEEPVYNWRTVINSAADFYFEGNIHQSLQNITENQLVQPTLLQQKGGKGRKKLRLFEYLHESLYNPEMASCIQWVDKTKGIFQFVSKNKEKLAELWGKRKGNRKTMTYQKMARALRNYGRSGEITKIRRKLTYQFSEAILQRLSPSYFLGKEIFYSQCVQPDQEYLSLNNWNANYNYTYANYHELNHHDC
Procedure, shortened: as §1

Row | Sequence | binding signal (HSF1) | binding signal (ELK4) | binding signal (ETV2) | binding signal (ETV7) | binding signal (ELK3) | binding signal (ELF4) | binding signal (ELF3) | binding signal (CRX) | binding signal (EHF) | binding signal (SPIC)
1 | CGAAGT | 1.08 fold enrichment (6-mer frequency, TF over GST control) | 1 fold enrichment (6-mer frequency, TF over GST control) | 1.03 fold enrichment (6-mer frequency, TF over GST control) | 1.06 fold enrichment (6-mer frequency, TF over GST control) | – | – | – | – | – | –
2 | CCAGAA | 3.7 fold enrichment (6-mer frequency, TF over GST control) | 1.06 fold enrichment (6-mer frequency, TF over GST control) | 1.05 fold enrichment (6-mer frequency, TF over GST control) | 1.05 fold enrichment (6-mer frequency, TF over GST control) | 1 fold enrichment (6-mer frequency, TF over GST control) | 1.05 fold enrichment (6-mer frequency, TF over GST control) | 1.07 fold enrichment (6-mer frequency, TF over GST control) | 1.49 fold enrichment (6-mer frequency, TF over GST control) | – | –
3 | CTAGGA | 1.08 fold enrichment (6-mer frequency, TF over GST control) | – | – | – | – | – | – | – | 1.01 fold enrichment (6-mer frequency, TF over GST control) | 1.01 fold enrichment (6-mer frequency, TF over GST control)
